Test results reported in ChEMBL document CHEMBL3988442, “University of Dundee, Small-Polar-MMV Screening Library” (2021).
For some of these results: Potency and affinity values are given separately.

Tests used:
Design in all cases: scale not given: direction of the effect not stated beside the values
[1] = molecular target: Protein translocase subunit SecA (Escherichia coli (strain K12)) (UniProt P10408); assay: Assay to Identify E. coli SecA ATPase Inhibitors; type: functional; conditions: 30 µM
Protein translocase subunit SecA (Escherichia coli (strain K12)), sequence (P10408 whole entry): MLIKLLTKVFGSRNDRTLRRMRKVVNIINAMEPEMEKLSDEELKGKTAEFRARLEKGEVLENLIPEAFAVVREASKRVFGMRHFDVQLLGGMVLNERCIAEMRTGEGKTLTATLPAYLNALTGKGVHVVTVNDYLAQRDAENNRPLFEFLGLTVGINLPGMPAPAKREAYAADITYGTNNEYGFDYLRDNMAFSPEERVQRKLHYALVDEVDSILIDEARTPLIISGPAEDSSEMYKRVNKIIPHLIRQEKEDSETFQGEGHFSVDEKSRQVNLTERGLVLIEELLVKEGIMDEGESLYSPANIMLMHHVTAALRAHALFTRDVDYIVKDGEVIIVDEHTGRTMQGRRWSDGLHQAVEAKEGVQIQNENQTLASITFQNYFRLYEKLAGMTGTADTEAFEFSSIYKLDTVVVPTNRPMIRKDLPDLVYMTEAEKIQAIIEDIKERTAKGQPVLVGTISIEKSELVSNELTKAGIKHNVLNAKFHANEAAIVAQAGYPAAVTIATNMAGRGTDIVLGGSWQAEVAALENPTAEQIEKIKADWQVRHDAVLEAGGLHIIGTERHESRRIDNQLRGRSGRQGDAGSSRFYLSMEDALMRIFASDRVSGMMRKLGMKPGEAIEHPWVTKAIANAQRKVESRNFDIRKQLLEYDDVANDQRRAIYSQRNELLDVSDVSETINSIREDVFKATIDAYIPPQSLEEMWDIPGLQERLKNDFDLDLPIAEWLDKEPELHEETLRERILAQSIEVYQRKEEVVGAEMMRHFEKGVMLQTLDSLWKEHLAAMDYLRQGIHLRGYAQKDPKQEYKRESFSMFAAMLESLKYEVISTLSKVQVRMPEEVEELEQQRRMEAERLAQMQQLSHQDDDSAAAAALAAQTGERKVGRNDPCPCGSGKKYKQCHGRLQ

[2] = molecular target: T1, Ubiquitin-activating enzyme e1, putative (Leishmania donovani (strain BPK282A1)) (UniProt E9BSI1); assay: Leishmania donovani Ubiquitin Activating Enzyme (LdE1); type: functional; conditions: 30 µM
T1 sequence (whole entry): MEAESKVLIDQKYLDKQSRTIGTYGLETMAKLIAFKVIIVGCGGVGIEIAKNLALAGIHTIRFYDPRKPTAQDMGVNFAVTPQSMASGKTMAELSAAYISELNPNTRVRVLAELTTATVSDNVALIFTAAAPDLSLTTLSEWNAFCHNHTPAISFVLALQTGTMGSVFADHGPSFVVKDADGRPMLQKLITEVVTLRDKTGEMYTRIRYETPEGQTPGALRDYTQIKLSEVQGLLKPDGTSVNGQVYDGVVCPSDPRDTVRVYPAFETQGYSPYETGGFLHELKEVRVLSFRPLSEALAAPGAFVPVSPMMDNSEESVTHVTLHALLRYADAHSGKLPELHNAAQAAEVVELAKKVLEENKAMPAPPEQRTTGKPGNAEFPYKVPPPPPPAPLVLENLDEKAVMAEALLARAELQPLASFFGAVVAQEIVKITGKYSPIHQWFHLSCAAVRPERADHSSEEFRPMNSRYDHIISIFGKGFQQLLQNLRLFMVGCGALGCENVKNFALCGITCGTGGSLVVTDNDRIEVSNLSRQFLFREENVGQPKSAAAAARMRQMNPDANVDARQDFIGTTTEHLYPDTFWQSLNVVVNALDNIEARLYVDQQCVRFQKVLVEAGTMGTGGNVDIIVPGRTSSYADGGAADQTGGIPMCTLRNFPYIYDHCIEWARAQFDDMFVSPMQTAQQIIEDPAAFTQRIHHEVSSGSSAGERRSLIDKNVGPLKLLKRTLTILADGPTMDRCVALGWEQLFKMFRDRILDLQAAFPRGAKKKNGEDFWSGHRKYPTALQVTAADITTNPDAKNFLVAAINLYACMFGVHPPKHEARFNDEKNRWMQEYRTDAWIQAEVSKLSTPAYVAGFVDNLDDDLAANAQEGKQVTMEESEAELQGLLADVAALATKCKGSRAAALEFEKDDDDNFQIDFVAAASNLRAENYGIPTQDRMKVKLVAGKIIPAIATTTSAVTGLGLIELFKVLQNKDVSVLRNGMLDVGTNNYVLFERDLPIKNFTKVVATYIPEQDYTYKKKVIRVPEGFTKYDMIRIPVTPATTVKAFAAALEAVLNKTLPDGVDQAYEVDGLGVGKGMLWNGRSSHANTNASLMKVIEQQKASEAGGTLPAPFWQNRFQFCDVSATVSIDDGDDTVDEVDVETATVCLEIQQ

[3] = molecular target: AMP-activated protein kinase, AMPK (Homo sapiens) (UniProt P54646+O43741+P54619+Q9UGJ0+Q9Y478+Q13131+Q9UGI9); assay: AMP-dependent Kinase enzyme assay. An in vitro enzyme assay that detects ADP turnover that is directly proportional to AMPK activity. This uses naive AMPK that is activated during the assay with MK-8722; type: functional; conditions: 30 µM
[4] = molecular target: Sialic acid-binding Ig-like lectin 9 (Homo sapiens) (UniProt Q9Y336); assay: Hs-Siglec9 ALPHAscreen SOP 20170721; conditions: 10 µM
Sialic acid-binding Ig-like lectin 9 (Homo sapiens), sequence (Q9Y336 whole entry): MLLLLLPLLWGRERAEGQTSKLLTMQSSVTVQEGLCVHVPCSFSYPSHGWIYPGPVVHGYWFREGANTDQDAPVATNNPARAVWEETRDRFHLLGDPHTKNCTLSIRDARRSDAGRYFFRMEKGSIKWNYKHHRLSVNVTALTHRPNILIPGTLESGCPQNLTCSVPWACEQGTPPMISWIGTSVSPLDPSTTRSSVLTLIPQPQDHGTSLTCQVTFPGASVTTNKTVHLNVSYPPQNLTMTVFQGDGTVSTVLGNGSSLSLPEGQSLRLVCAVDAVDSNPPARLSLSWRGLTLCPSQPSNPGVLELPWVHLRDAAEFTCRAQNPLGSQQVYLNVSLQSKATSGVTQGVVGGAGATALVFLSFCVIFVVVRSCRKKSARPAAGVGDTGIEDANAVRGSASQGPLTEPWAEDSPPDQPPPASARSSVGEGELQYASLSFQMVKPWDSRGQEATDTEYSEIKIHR

[5] = tested on: Trypanosoma cruzi; assay: Trypanosoma cruzi phosphomannomutase and mannose-1-phosphate guanylyltransferase assay; type: functional; conditions: 10 µM
[6] = molecular target: T2, Arginase-2, mitochondrial (Homo sapiens) (UniProt P78540); assay: in vitro enzyme assay to detect the production of urea directly proportional to the activity of Arginase II; type: functional; conditions: 33.3 µM; further: in the data most compounds retested in dose-response had high values
T2 sequence (whole entry): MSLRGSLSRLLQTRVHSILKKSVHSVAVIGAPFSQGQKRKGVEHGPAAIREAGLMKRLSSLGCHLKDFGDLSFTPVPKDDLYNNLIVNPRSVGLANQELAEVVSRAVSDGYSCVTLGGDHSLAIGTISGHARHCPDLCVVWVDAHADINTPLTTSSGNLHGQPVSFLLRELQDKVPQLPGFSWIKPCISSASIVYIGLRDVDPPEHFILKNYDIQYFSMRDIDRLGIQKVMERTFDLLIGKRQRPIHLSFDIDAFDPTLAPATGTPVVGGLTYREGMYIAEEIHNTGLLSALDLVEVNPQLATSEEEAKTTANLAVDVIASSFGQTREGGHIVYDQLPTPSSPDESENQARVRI

[7] = molecular target: T3, Proteasome subunit beta (Trypanosoma cruzi) (UniProt O96673); assay: Trypanosoma cruzi proteasome chymotrypsin-like activity (TcProtChymo) assay.; further: in the data most compounds retested in dose-response had high values; type: functional; conditions: 9.37 µM
T3 sequence (whole entry): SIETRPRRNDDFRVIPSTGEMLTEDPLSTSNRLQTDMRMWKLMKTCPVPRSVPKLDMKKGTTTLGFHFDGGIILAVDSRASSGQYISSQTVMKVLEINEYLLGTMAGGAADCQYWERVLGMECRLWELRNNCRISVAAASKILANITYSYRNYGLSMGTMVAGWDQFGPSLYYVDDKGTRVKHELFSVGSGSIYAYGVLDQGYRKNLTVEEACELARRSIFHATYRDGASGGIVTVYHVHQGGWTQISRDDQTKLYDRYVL

[8] = species: Homo sapiens; assay: To identify inhibition of the IFN signalling (Jak-Stat) pathway via expression of an eGFP reporter gene under the control of an IFN-stimulated response element (ISRE) containing MxA promoter.; type: functional; conditions: 30 µM
[9] = molecular target: T4, Tyrosyl-tRNA synthetase, putative (Trypanosoma cruzi (strain CL Brener)) (UniProt Q4DSP6); assay: Trypanosoma cruzi tyrosyl tRNA synthetase (TcYRS) _High Tyrosine SOP; type: functional; conditions: 30 µM; further: in the data most compounds retested in dose-response had high values
T4 sequence (whole entry): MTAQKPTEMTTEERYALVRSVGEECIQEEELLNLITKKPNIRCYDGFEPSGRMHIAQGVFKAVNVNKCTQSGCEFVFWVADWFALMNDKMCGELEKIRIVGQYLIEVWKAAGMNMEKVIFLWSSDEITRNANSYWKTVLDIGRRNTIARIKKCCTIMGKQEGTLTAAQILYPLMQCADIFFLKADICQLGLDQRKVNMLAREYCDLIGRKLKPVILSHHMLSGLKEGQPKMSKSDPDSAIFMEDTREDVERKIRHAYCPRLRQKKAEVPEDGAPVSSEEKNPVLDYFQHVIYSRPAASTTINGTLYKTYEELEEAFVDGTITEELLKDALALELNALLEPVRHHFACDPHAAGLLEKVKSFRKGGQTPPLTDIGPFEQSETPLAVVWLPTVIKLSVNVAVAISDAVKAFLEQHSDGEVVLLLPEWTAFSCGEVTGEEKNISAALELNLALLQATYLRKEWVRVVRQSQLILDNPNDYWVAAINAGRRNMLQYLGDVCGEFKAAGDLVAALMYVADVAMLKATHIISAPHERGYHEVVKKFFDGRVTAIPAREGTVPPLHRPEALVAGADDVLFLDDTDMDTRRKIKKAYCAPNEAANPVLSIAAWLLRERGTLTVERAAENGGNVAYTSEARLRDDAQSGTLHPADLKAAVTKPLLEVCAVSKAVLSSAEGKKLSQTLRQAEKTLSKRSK

[10] = molecular target: T4, Tyrosyl-tRNA synthetase, putative (Trypanosoma cruzi (strain CL Brener)); assay: Trypanosoma cruzi tyrosyl tRNA synthetase (TcYRS) SOP; type: functional; conditions: 30 µM
[11] = molecular target: Chromo domain-containing protein 1 (Saccharomyces cerevisiae (strain ATCC 204508 / S288c) (Baker's yeast)) (UniProt P32657); assay: ScCHD-1 Enzyme Inhibition Assay; type: functional; conditions: 30 µM; further: in the data most compounds retested in dose-response had high values
Chromo domain-containing protein 1 (Saccharomyces cerevisiae (strain ATCC 204508 / S288c) (Baker's yeast)), sequence (P32657 whole entry, the tested form may be a part): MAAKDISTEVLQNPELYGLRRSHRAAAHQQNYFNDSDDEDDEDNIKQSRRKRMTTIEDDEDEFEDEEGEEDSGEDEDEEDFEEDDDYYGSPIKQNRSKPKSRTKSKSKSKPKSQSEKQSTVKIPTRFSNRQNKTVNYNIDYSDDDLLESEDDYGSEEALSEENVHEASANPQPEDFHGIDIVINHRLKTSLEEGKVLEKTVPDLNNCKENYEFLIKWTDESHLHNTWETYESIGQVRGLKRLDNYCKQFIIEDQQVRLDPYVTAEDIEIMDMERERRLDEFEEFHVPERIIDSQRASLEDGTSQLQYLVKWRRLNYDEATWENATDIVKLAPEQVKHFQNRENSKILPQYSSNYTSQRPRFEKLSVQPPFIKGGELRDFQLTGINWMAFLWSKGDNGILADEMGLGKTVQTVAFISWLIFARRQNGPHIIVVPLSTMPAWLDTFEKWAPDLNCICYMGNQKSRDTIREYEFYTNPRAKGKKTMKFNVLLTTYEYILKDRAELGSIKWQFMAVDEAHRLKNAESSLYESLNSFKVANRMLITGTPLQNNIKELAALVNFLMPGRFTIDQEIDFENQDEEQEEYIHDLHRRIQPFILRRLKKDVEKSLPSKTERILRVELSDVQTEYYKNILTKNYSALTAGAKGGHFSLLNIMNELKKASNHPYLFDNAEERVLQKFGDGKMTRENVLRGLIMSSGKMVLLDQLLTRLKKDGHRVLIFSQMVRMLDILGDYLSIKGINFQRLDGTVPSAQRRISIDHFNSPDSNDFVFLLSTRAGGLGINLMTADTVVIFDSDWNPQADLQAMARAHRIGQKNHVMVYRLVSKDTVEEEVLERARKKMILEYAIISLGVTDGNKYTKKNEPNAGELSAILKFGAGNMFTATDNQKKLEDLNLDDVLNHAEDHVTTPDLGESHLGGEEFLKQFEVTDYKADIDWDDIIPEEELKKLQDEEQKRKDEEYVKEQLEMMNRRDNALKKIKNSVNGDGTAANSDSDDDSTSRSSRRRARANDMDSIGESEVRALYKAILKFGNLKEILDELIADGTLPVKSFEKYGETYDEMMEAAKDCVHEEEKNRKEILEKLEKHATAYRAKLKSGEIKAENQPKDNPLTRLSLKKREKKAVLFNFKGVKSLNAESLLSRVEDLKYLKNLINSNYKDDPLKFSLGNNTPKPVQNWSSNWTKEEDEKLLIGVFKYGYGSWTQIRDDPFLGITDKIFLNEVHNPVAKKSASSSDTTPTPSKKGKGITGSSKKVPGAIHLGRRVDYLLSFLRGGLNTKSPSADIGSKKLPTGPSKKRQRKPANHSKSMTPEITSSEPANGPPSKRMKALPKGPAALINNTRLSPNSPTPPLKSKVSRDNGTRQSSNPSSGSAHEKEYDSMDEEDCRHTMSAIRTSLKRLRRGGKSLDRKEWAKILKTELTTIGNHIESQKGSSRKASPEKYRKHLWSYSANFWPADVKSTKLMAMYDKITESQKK

| Structure (SMILES) | Percent Effect [1] [%] | Percent Effect [2] [%] | Percent Effect [3] [%] | Percent Effect [4] [%] | Percent Effect [5] [%] | Percent Effect [6] [%] | Percent Effect [7] [%] | Percent Effect [8] [%] | Percent Effect [9] [%] | Percent Effect [10] [%] | Percent Effect [11] [%] |
| --- | --- | --- | --- | --- | --- | --- | --- | --- | --- | --- | --- |
| COCC1COCCC12CCN(C(=O)CCc1ccccc1)CC2 (stereo unspecified) | -7.38 | 0 | 1.05 | -3.38 | -2.73 | 0 | 4.65 | -6.87 | 3.96 | 3.66 | 6.04 |
| CCSCCNC(=O)C(c1cccc(F)c1)N(C)C (stereo unspecified) | -5.79 | 8.11 | -0.968 | -3.42 | -4.44 | -0.952 | 13.8 | 20.7 | 6.88 | 7.32 | -3.55 |
| CN(C)c1nccc(N2CCO[C@H]3CN(CC4CCOCC4)C[C@H]32)n1 | 1.86 | 11 | -5.46 | 12.4 | 4.37 | -3.59 | 10.5 | 30.6 | 4.17 | 18.5 | -7.93 |
| CC(NC(=O)NCCCc1n[nH]c(N)c1C#N)c1ccccc1 (stereo unspecified) | -5.52 | 22.8 | 48.4 | -3.62 | 3.68 | -11.8 | 14.8 | 7.81 | 6.4 | 24.1 | -5.91 |
| CCn1cc(C(=O)NCc2csc(Br)c2)cn1 | -4.42 | 3.8 | 6.27 | 4.51 | -2.97 | 3.23 | 7.72 | 13.6 | -1.04 | 7.59 | -2.95 |
| CCn1cnnc1CNC(=O)N1CCC(Cc2cccnc2)CC1 | -2.15 | -2.6 | -0.131 | 1.86 | -4.41 | 1.47 | 0.0808 | 7.54 | -1.91 | -4.71 | 8.62 |
| Cc1cccc(CN2C[C@@H]3CN(C(=O)c4ccsc4)C[C@@H]3C2=O)c1 | -2.06 | 7.79 | 5.77 | 6.12 | -3.25 | 0 | 13 | 18.7 | 3.23 | 8.64 | 0.397 |
| CCN(C(=O)CS(=O)(=O)Cc1cc(Cl)c2c(c1)OCCCO2)C1CC1 | 2.17 | 5.06 | -1.41 | -13.2 | -7.84 | 5.32 | 7.62 | 8.01 | 3.45 | 16.5 | -6.8 |
| Cc1cc(CN2CCc3nn(C)c(=O)cc3C2)on1 | -2.46 | 12.5 | -228 | -1.88 | -0.0972 | 4.86 | 6.84 | -5.36 | -3.16 | -7.69 | -2.45 |
| Cc1nc[nH]c1CN1C[C@@H]2CC[C@H](C1)N(C(=O)CCc1cnn(C)c1)C2 | -1.58 | 6.94 | -9.43 | 16.8 | 4.96 | 29.1 | 5.09 | -11.8 | 2.1 | 7.69 | -1 |
| COc1ccc(NC(=O)N2CCCC2c2ccco2)cc1OC (stereo unspecified) | 0.301 | 13 | 7.21 | -3.22 | -4.24 | -0.645 | 9.57 | 19.6 | -5.29 | 14.1 | -9.73 |
